Test results published in PubChem BioAssay.
Inconclusive results are not listed. The source made the active and inactive calls.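 The calls were made as follows, unless noted: active = normalized viability below 100% at a tested concentration; inactive = the rest.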

Legend:
[1] = growth inhibition of DIPG glioma cells, dose response, cell-based, SU-DIPG-XVII, MIPE5.0, CellTiter-Glo, qHTS (AID 1347060; cut-off not given, nearly all actives have AC50 up to about 26 µM;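 as to AC50: cells exposed to compound for 48 hours before viability readout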); conditions: SU-DIPG-XVII viability, CellTiter-Glo ATP luminescence
[2] = growth inhibition of DIPG glioma cells, dose response, cell-based, SU-DIPG-XIII, MIPE4.0, CellTiter-Glo, qHTS (AID 1347061; cut-off not given, nearly all actives have AC50 up to about 37 µM;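 also: cells exposed to compound for 48 hours before readout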); conditions: SU-DIPG-XIII viability, CellTiter-Glo ATP luminescence
[3] = growth inhibition of DIPG glioma cells, dose response, cell-based, JHH-DIPG-1, MIPE4.0, CellTiter-Glo, qHTS (AID 1347062; cut-off not given, nearly all actives have AC50 up to about 27 µM;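 as to AC50: cells exposed to compound for two days before readout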); conditions: JHH-DIPG-1 viability, CellTiter-Glo ATP luminescence
[4] = growth inhibition of DIPG glioma cells, dose response, cell-based, SU-DIPG-IV, MIPE4.0, CellTiter-Glo, qHTS (AID 1347063; cut-off not given, nearly all actives have AC50 up to about 30 µM;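 also: compound exposure lasted 48 hours before the viability readout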); conditions: SU-DIPG-IV viability, CellTiter-Glo ATP luminescence
[5] = growth inhibition of DIPG glioma cells, dose response, cell-based, SU-DIPG-XIII, MIPE5.0, CellTiter-Glo, qHTS (AID 1347064; cut-off not given, nearly all actives have AC50 up to about 23 µM;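 as to AC50: cells exposed to compound for 48 hours before the viability read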); conditions: SU-DIPG-XIII viability, CellTiter-Glo ATP luminescence
[6] = viability loss in pontine glioma line – cell-based, SU-DIPG-XXV, MIPE5.0, CellTiter-Glo, qHTS, dose response (AID 1347065; cut-off not given, nearly all actives have AC50 up to about 26 µM;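 also: cells exposed to compound for 48 hours before ATP readout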); conditions: CellTiter-Glo ATP luminescence
[7] = JHH-DIPG-1 glioma cell viability, MIPE5.0 library, CellTiter-Glo luminescence, qHTS (AID 1347067; cut-off not given, nearly all actives have AC50 up to about 26 µM;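 also: cells exposed to compound for 48 hours before readout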); conditions: JHH-DIPG-1 glioma viability, CellTiter-Glo ATP luminescence
[8] = modifiers of HSF1 nuclear foci, imaging, Selleck Cancer Library (AID 1347162; in the data active = plate-normalised HSF1 focus index below about 0.46); conditions: human cells, at 10 µM; SSMD: measured here: HSF1 foci SSMD mean; cell count: measured here: cell number; plate-normalised HSF1 focus index: stronger effect = lower value
[9] = SU-DIPG-XXV glioma cell viability, MIPE5.0 library, qHTS (AID 1347068; cut-off not given, nearly all actives have IC50 up to about 30 µM;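 as to IC50: cells exposed to compound for 48 hours before viability readout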)
[10] = sensitizers of A549 cells to miR-34 induction, primary screen, imaging, A549 dox-inducible miR-34, nuclei and caspase counts (AID 1347080;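 active = compounds whose cell count with miR-34 switched on is under 0.7 times the count with it off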); conditions: A549 miR-34 inducible, Hoechst nuclei count, 48 h
[11] = survival rescue of mitochondrial mutant cells in low glucose, primary screen, MELAS cybrids, Rieske KO mouse fibroblasts, CellTiter-Glo (AID 1508586;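 active = mean z-score across replicates of 1.96 or higher in either the MELAS or the Rieske mutant cell line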;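 also: z relative to plate mean and SD of compound and empty wells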)
[12] = ovarian cancer cell viability with rucaparib, profiling panel, oncology-focused library, rucaparib conditional (AID 1508598); conditions: patient-derived ovarian cancer cells, CellTiter-Glo viability, 144 h, stronger effect = lower value
[13] = LFS_MB_P medulloblastoma growth inhibition, cell-based, chromothripsis tumors, cisplatin or BGB combos (AID 1671449; in the data active = inhibition above about 80%;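 also: cells exposed for 96 hours; 0% = vehicle DMSO and 100% = killing by high DMSO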); conditions: LFS_MB_P medulloblastoma cells
[14] = HDN33 neuroblastoma growth inhibition, cell-based, chromothripsis tumors, cisplatin or BGB combos (AID 1671450; in the data active = inhibition above about 80%;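 also: cells exposed to compound for four days; 0% = vehicle DMSO and 100% = cell killing by high DMSO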); conditions: HDN33 neuroblastoma cells, stronger effect = higher value
[15] = ICB984 medulloblastoma cell growth inhibition, synergistic combos for chromothripsis tumors, cisplatin or BGB combos (AID 1671451; call rule not given here;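 also: cells exposed for 96 hours before readout; 0% = vehicle DMSO and 100% = killing by high DMSO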); conditions: ICB984 medulloblastoma cells, drug combinations, stronger effect = higher value
[16] = HTB85 osteosarcoma cell growth inhibition, synergistic combos for chromothripsis tumors, BGB or cisplatin IC20 combos (AID 1671453; in the data active = inhibition above about 80%;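 also: cells exposed for 96 hours before readout; 0% = vehicle DMSO and 100% = high DMSO killing control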); conditions: HTB85 osteosarcoma cells, drug combinations, stronger effect = higher value
[17] = MDA-MB-436 breast carcinoma cell growth inhibition, synergistic combos for chromothripsis tumors, BGB or cisplatin combos (AID 1671458; call rule not given here;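 also: cells exposed for 96 hours; 0% = vehicle DMSO and 100% = killing by high DMSO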); conditions: MDA-MB-436 breast carcinoma growth inhibition, drug combinations, stronger effect = higher value
[18] = growth inhibition of BT084 medulloblastoma cells, cell-based, ICGC_MB145, cisplatin and BGB IC40 combos (AID 1671461; in the data active = inhibition above about 80%;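 also: cells exposed to drugs for 96 hours; 0% = vehicle DMSO and 100% = high DMSO full killing control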); conditions: drug combinations, stronger effect = higher value
[19] = growth inhibition of RCMB18 medulloblastoma cells, cell-based, cisplatin and BGB IC40 combos (AID 1671462; in the data active = inhibition above about 80%;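 also: cells exposed to compound for four days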); conditions: stronger effect = higher value

With `Cc1ccc(C(=O)Nc2cccc(C(F)(F)F)c2)cc1-c1ccc2nc(NCCN3CCOCC3)ncc2c1` the AC50 [1] was 2350 nM (active), the AC50 [2] was 6620 nM (active) and the AC50 [3] was 6620 nM (active). The AC50 [4] was 4690 nM (active), the AC50 [5] was 3720 nM (active) and the AC50 [6] was 2090 nM (active). The AC50 [7] was 2950 nM (active).
For `O=C(/C=C/c1cccnc1)NCCCCC1CCN(C(=O)c2ccccc2)CC1`, the AC50 [1] was 11.8 nM (active), the AC50 [2] was 16.6 nM (active) and the AC50 [3] was 4.18 nM (active). The AC50 [4] was 20.9 nM (active), the AC50 [5] was 1.86 nM (active) and the AC50 [6] was 4.68 nM (active). The AC50 [7] was 4.17 nM (active), the SSMD [8] was 1.27 and the cell count [8] was 7280. For the same compound, the plate-normalised HSF1 focus index [8] was 1.05 (inactive).
With `O=C(c1cncc(Br)c1)N1CCC(N2CCCC2)CC1` the outcome [1] was “inactive”, the outcome [2] was “inactive” and the outcome [3] was “inactive”. For the same compound, the outcome [4] was “inactive”, the outcome [5] was “inactive” and the outcome [6] was “inactive”. The AC50 [7] was 13200 nM (active), the outcome [9] was “inactive” and the fold change ([10]; stronger effect = lower value, cell number ratio, induced over uninduced) was 0.889 (inactive). It also gave a fold change ([10]; measured here: relative caspase fold change +Dox/-Dox) of 0.588, a cell count ([10]; measured here: total cells with miR-34 induction, stronger effect = lower value) of 7820 and a cell count ([10]; measured here: total cells without miR-34 induction) of 8800. For the same compound, the z-score ([11]; MELAS cybrid survival, CellTiter-Glo 48 h, stronger effect = higher value) was -0.503 (inactive) and the z-score ([11]; Rieske KO mouse fibroblast survival, CellTiter-Glo 72 h) was -0.908.
For `CCCCc1nc2cc(/C=C/C(=O)NO)ccc2n1CCN(CC)CC`, the AC50 [1] was 1660 nM (active), the AC50 [2] was 14800 nM (active) and the AC50 [3] was 296 nM (active). For the same compound, the AC50 [4] was 14.8 nM (active), the AC50 [5] was 1320 nM (active) and the AC50 [6] was 332 nM (active). For the same compound, the AC50 [7] was 1050 nM (active), the IC50 [9] was 13200 nM (active) and the SSMD [8] was -1.52. The cell count [8] was 7710, the plate-normalised HSF1 focus index [8] was 0.904 (inactive) and the viability ([12]; at 0.000305 µM, OCI-C5x cells, with rucaparib 10 µM, 100% = cells with rucaparib alone) was 109% (inactive). The viability ([12]; at 0.000305 µM, OCI-C5x cells, without rucaparib) was 111% (inactive), the viability ([12]; at 0.000305 µM, OCI-P5x cells, with rucaparib 20 µM, 100% = cells with rucaparib alone) was 93.3% (active) and the viability ([12]; at 0.000305 µM, OCI-P5x cells, without rucaparib) was 99.3% (active). The viability ([12]; at 0.00122 µM, OCI-C5x cells, with rucaparib 10 µM, 100% = cells with rucaparib alone) was 115% (inactive), the viability ([12]; at 0.00122 µM, OCI-C5x cells, without rucaparib) was 116% (inactive) and the viability ([12]; at 0.00122 µM, OCI-P5x cells, with rucaparib 20 µM, 100% = cells with rucaparib alone) was 98.6% (active). For the same compound, the viability ([12]; at 0.00122 µM, OCI-P5x cells, without rucaparib) was 104% (inactive), the viability ([12]; at 0.00488 µM, OCI-C5x cells, with rucaparib 10 µM, 100% = cells with rucaparib alone) was 117% (inactive) and the viability ([12]; at 0.00488 µM, OCI-C5x cells, without rucaparib) was 117% (inactive). The viability ([12]; at 0.00488 µM, OCI-P5x cells, with rucaparib 20 µM, 100% = cells with rucaparib alone) was 95.5% (active), the viability ([12]; at 0.00488 µM, OCI-P5x cells, without rucaparib) was 107% (inactive) and the viability ([12]; at 0.0195 µM, OCI-C5x cells, with rucaparib 10 µM, 100% = cells with rucaparib alone) was 110% (inactive). For the same compound, the viability ([12]; at 0.0195 µM, OCI-C5x cells, without rucaparib) was 117% (inactive), the viability ([12]; at 0.0195 µM, OCI-P5x cells, with rucaparib 20 µM, 100% = cells with rucaparib alone) was 93.4% (active) and the viability ([12]; at 0.0195 µM, OCI-P5x cells, without rucaparib) was 104% (inactive). The viability ([12]; at 0.0781 µM, OCI-C5x cells, with rucaparib 10 µM, 100% = cells with rucaparib alone) was 96.7% (active), the viability ([12]; at 0.0781 µM, OCI-C5x cells, without rucaparib) was 123% (inactive) and the viability ([12]; at 0.0781 µM, OCI-P5x cells, with rucaparib 20 µM, 100% = cells with rucaparib alone) was 88.6% (active). For the same compound, the viability ([12]; at 0.0781 µM, OCI-P5x cells, without rucaparib) was 95.7% (active), the viability ([12]; at 0.313 µM, OCI-C5x cells, with rucaparib 10 µM, 100% = cells with rucaparib alone) was 92.4% (active) and the viability ([12]; at 0.313 µM, OCI-C5x cells, without rucaparib) was 91.7% (active). The viability ([12]; at 0.313 µM, OCI-P5x cells, with rucaparib 20 µM, 100% = cells with rucaparib alone) was 68.3% (active), the viability ([12]; at 0.313 µM, OCI-P5x cells, without rucaparib) was 76.5% (active) and the viability ([12]; at 1.25 µM, OCI-C5x cells, with rucaparib 10 µM, 100% = cells with rucaparib alone) was 28.3% (active). For the same compound, the viability ([12]; at 1.25 µM, OCI-C5x cells, without rucaparib) was 21.2% (active), the viability ([12]; at 1.25 µM, OCI-P5x cells, with rucaparib 20 µM, 100% = cells with rucaparib alone) was 26.6% (active) and the viability ([12]; at 1.25 µM, OCI-P5x cells, without rucaparib) was 43.4% (active). The viability ([12]; at 5 µM, OCI-C5x cells, with rucaparib 10 µM, 100% = cells with rucaparib alone) was 4.57% (active), the viability ([12]; at 5 µM, OCI-C5x cells, without rucaparib) was 5.34% (active) and the viability ([12]; at 5 µM, OCI-P5x cells, with rucaparib 20 µM, 100% = cells with rucaparib alone) was 1.32% (active). The viability ([12]; at 5 µM, OCI-P5x cells, without rucaparib) was 2.31% (active), the inhibition ([13]; at 0.5 µM, stronger effect = higher value) was -27.6% (inactive) and the inhibition ([13]; measured here: combination with BGB IC20, at 0.005 µM) was -13.5%. The inhibition ([13]; measured here: combination with BGB IC40, at 0.005 µM) was 75.4%, the inhibition ([13]; measured here: combination with BGB IC40, at 0.05 µM) was -21.7% and the inhibition ([13]; measured here: combination with cisplatin, at 0.5 µM, stronger effect = higher value) was -26%. For the same compound, the inhibition ([13]; measured here: combination with cisplatin, at 5 µM, stronger effect = higher value) was 104%, the inhibition ([14]; BGB combo, at 5 µM) was 99.5% and the inhibition ([14]; at 0.5 µM) was 64.3% (inactive). The inhibition ([14]; cisplatin combo, at 5 µM) was 99.9%, the inhibition ([14]; measured here: with BGB IC20 combination, at 0.5 µM) was 57.9% and the inhibition ([14]; measured here: with cisplatin IC20 combination, at 0.5 µM) was 71.1%. It also gave an inhibition ([14]; single agent, at 5 µM) of 99.8%, an inhibition ([15]; BGB IC20 combo, at 0.005 µM) of 7.49% and an inhibition ([15]; BGB IC40 combo, at 0.005 µM) of -8.13%. For the same compound, the inhibition ([15]; BGB IC40 combo, at 0.05 µM) was 90.2%, the inhibition ([15]; at 0.5 µM) was -30.3% (inactive) and the inhibition ([15]; cisplatin combo, at 0.05 µM) was 90.2%. The inhibition ([15]; cisplatin combo, at 0.5 µM) was -38.4%, the inhibition ([15]; cisplatin combo, at 5 µM) was -16.6% and the inhibition ([15]; measured here: 5 uM single agent, at 5 µM) was -44.4%. For the same compound, the inhibition ([16]; at 0.5 µM) was 60.4% (inactive), the inhibition ([16]; measured here: with BGB IC20, at 0.5 µM) was 56% and the inhibition ([16]; measured here: with BGB IC20, at 5 µM) was 99.8%. The inhibition ([16]; measured here: with cisplatin IC20, at 0.5 µM) was 61.5%, the inhibition ([16]; measured here: with cisplatin IC20, at 5 µM) was 99.9% and the inhibition ([16]; single agent, at 5 µM) was 99.7%. For the same compound, the inhibition ([17]; at 0.5 µM) was 23.8% (inactive), the inhibition ([17]; measured here: BGB combination, at 0.5 µM) was 18.7% and the inhibition ([17]; measured here: BGB combination, at 5 µM) was 52.6%. For the same compound, the inhibition ([17]; measured here: cisplatin combination, at 0.5 µM) was 13.3%, the inhibition ([17]; measured here: cisplatin combination, at 5 µM) was 61.6% and the inhibition ([18]; at 0.5 µM) was 51.2% (inactive). It also gave an inhibition ([18]; cisplatin combination, at 0.5 µM) of 62.4%, an inhibition ([18]; cisplatin combination, at 5 µM) of 101% and an inhibition ([18]; measured here: BGB IC40 combination 0.05 uM, at 0.05 µM) of -12.4%. The inhibition ([18]; single agent, at 5 µM) was 107%, the inhibition ([19]; at 0.5 µM) was 35.2% (inactive) and the inhibition ([19]; cisplatin combo, at 5 µM) was 93.7%. The inhibition ([19]; measured here: BGB IC40 combination, at 0.05 µM) was 11.4%, the inhibition ([19]; measured here: combination with cisplatin, at 0.5 µM) was 47.6% and the inhibition ([19]; single agent, at 5 µM) was 89.4%.
